# From PubChem BioAssay
# This is a sample that favours compounds with a hit; in the whole collection about 3.7% have one here.
# Tb PYK inh = qHTS of Trypanosoma Brucei Inhibitors. AID 624173, 2012. 0.12% of 410,000 active. pyruvate kinase (Trypanosoma brucei), Q57TT1. TbPYK enzyme, Kinase-Glo Plus ATP luminescence, 45 min. Potency, µM (series often up to 76.8 µM), for the others: top-dose activity, negative = inhibition, actives largely listed as inhibitors; further: nearly all actives have a fitted effect of over 50% in size
#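 Luminescent Kinase-Glo Plus end-point after 45 min room-temperature reaction of T. brucei pyruvate kinase started with 130 uM ADP (final). Buffer TEA 50 mM pH 7.2 with KCl, MgCl2, BSA, Tween-20; titration-based qHTS with fitted concentration-effect curves.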
# Sm TGR inh = qHTS Assay for the Inhibitors of Schistosoma Mansoni Peroxiredoxins. Potency, µM (highest dose often 114 µM), for inactives: at the highest dose activity change, negative = inhibition, hits mostly inhibitors. 3% of 360,000 active. purified TGR, DTNB reduction, TNB absorbance 405 nm. AID 485364, 2010; further: nearly all actives have a fitted effect of over 60% in size
#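 TGR 20 nM + NADPH 100 uM (dispensed conc.), cpd preinc 15 min RT; start with NADPH (500 uM addition) then DTNB (15 mM addition). Kinetic TNB absorbance, 405 nm filter. Four-parameter Hill fit across titration.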
# RE007 growth inh = qHTS Assay for Inhibitors of the HIV-1 protein Vpr; S. pombe RE007 Vpr strain, BacTiter-Glo ATP luminescence, 24 h; Potency, µM (doses to about 92.2 µM), for inactives: at the highest dose activity change, negative = less growth, actives largely listed as inhibitors; 0.21% of 360,000 active; AID 651644, 2012; active means well fitted falling curve with a large enough effect; inconclusive means small, poorly fitted or top-dose-only effect; inactive means no such curve, though single readings can be large or run the other way; further: nearly all actives have a fitted effect of over 50% in size
#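 Fission yeast strain RE007, carrying one chromosomally integrated HIV-1 vpr copy, was seeded at OD 0.01 in PMG+AL medium with 23 nL pinned compound. After 24 h at 30 °C and 99% humidity, viability was read by BacTiter-Glo luminescence.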
# FMDV inh = High Throughput Screening for Foot and Mouth Disease Virus Antivirals | FMDV antiviral cell-based qHTS | Potency, µM (titrated, usually from 57.9 µM), for inactives: at the top dose activity change, negative = inhibition, actives largely listed as inhibitors | 1.2% of 410,000 active; calls by dose curve; tested in HEK293T cells; further: read-out not given here; nearly all actives have a fitted effect of over 45% in size
# The depositor's hits bear a star; ? = inconclusive; nt = not tested or not shown; [ ] = another dose, or the depositor's remark. Unless noted, the call rests on the fitted dose curve; in most records, active means well fitted curve in the direction sought with a large enough effect; inconclusive means small, poorly fitted or top-dose-only effect, or another doubt; inactive means no such curve, though single readings can be large; an effect the other way counts as inactive or inconclusive. On the % scale 0 is the no-effect control and ±100 the full control effect; potency means the concentration at half of the fitted maximal effect.
SMILES,Tb PYK inh,Sm TGR inh,RE007 growth inh,FMDV inh
Cc1ccc(C(=O)c2oc3ccccc3c2NC(=O)c2cc(=O)c3cc(C)ccc3o2)cc1,3%,1%,nt,-1%
COC(=O)[C@@H]1CCCN1Cc1ccc2c(c1)CN(Cc1ccccc1F)CCO2,nt,nt,nt,-3%
Cc1oc(-c2ccc(C(=O)NCc3ccccc3Cl)cc2)nc1CN1CCc2ccccc21,0%,-1%,nt,-12%
Cc1cc(/C=C2\C(=O)NC(=O)N(c3ccccc3)C2=O)c(C)n1-c1ccc(C(=O)O)c(Cl)c1,-13%,28µM*,6%,-8%
Cc1cc(C(=O)CSc2nnc(-c3ccccc3)n2-c2ccccc2)c(C)n1-c1ncn[nH]1,-13%,14%[11.4 µM],7%,-3%
CN(C)c1ccc(/C=N/NC(=O)C[n+]2ccccc2)cc1,-8%,nt,14%,2.8µM*
Cn1c(N)c(C(=O)CSc2nn(-c3ccccc3)c(=S)s2)c(=O)n(C)c1=O,2%,-1%,-10%,25µM*
Cc1ccc(C(=O)c2oc3ccccc3c2NC(=O)c2cc(=O)c3ccccc3o2)cc1,-2%,0%,nt,-6%
O=S(Cc1ccc(Br)cc1)Cc1nnc(SCc2c(F)cccc2Cl)n1-c1ccccc1 (centres undefined),-9%,-3%,0%,35µM*
CCc1nc2ccccc2c(C(=O)OCC(=O)Nc2ccc(NC(C)=O)cc2)c1C,9%,nt,-13%,32µM*
O=C1CC(c2ccco2)c2ccc3ccccc3c2N1 (centres undefined),-4%,45µM*,2%,-15%
COc1ccc(NC(=O)COC(=O)c2ccc([N+](=O)[O-])o2)cc1Cl,4%,25µM*,-12%,25%
Cc1ccc(Cn2ccn(Cc3ccccc3C)c(=O)c2=O)cc1,1%,1%,nt,3%
Cc1ccc(SC(CC(=O)c2ccc(F)cc2)C(=O)O)cc1 (centres undefined),1%,0.5µM*,?,?
CCC1CCCCN1C(=O)CSc1nc2c([nH]c3ccccc32)c(=O)n1-c1ccc(OC)cc1 (centres undefined),1%,-5%,nt,-1%
CCOc1ccccc1N1Cc2cc(C)c(C)cc2C1,-3%,?,-15%,1%
N#CC(C#N)=C/C(C#N)=C(/N)N1CCN(c2ccc(Cl)cc2)CC1,-14%,0%,10%,18µM*
O=C(c1cc2nc(-c3ccco3)cc(C(F)(F)F)n2n1)N1CCN(Cc2ccccc2)CC1,0%,50µM*,8%,10%
CCOC(=O)c1ccc(Nc2c(-c3ccc(OC)cc3)nc3nc[nH]n23)cc1,-13%,8%,nt,?
CCCNS(=O)(=O)c1ccc2nc(NC(=O)c3ccc(F)cc3)sc2c1,1µM*,-4%,nt,52%
CCc1ccc(CNC(=O)c2cnc(N3CCCCC3)c3ccccc23)cc1,-3%,-4%,nt,0%
CCN1C(=O)c2ccc(C(=O)Nc3cccc(C(=O)O)c3)cc2C1=O,-9%,0%,?,14µM*
O=S1(=O)CC=C(CSC(=S)NC2CCS(=O)(=O)C2)C1 (centres undefined),-2%,nt,-12%,11µM*
COc1ccc(CCNc2ncnc3c2cnn3-c2ccc(C)c(Cl)c2)cc1,-5%,7%,nt,-23%
CCOCCCn1c(SCC(=O)Nc2ccc(F)cc2)nc2c(sc3ccccc32)c1=O,-3%,-7%,nt,-12%
SMILES,Tb PYK inh,Sm TGR inh,RE007 growth inh,FMDV inh
COC(=O)C1=C(c2c(C)noc2C)C[C@@H]2CC[C@H]1N2C(=O)NC1CC1,-1%,-4%,-1%,-7%
O=C(CC1C(=O)NCCN1Cc1cccc(F)c1)NC1CCCCC1 (centres undefined),2%,35µM*,3%,8%
COc1ccc(-c2c(C)nn3c(N)c(-c4ccccc4)cnc23)cc1OC,6%,40µM*,-12%,14%
O=C(COc1ccccc1F)Nc1ccc2oc(-c3cccc(Cl)c3)nc2c1,2%,8%,nt,-8%
Cc1cc(SCNC(=O)c2ccccc2)nc(C(C)C)n1,7%,11µM*,6%,-4%
CC(=O)C1(C)OC(N)=C(C#N)C(c2ccccc2)C1(C#N)C#N (centres undefined),-22%,11µM*,18%,2%
CCc1[nH]c(=S)c(C#N)c2c1CCCC2,16µM*,-20%,55%,-7%
C=CCN1C(=O)/C(=C/c2ccc(-c3ccc(F)cc3)o2)SC1=S,-3%,25µM*,4%[18.4 µM],-21%
COc1ccc(C(=O)NC(=S)Nc2cccc3ncccc23)cc1[N+](=O)[O-],-11%,6.3µM*,-6%,-21%
O=c1c(Cl)c(Cl)cnn1Cc1ccccc1Cl,1%,13µM*,2%,25µM*
NS(=O)(=O)c1ccc2c(c1)C(=NO)c1cc(S(N)(=O)=O)ccc1-2,-5%,3%,-1%,8%
CCCc1nnc2n1N=C(c1ccc([N+](=O)[O-])cc1)CS2,-11%,-27%,1%,-15%
CC(C)c1c(C(=O)NCc2cccnc2)cnn1-c1nccc(-c2ccccc2F)n1,nt,nt,nt,-28%
CCCc1nn2c(=O)cc(COC(=O)c3ccc4c(c3)OCO4)nc2s1,-2%,7%,nt,-1%
CC(=O)n1cc(/C=N/NC(=O)c2ccc([N+](=O)[O-])cc2)c2ccccc21,3%,12%,-5%,35%
Cc1noc(C)c1-c1ccc2ncnc(Nc3ccccc3)c2c1,nt,nt,nt,-7%
COc1ccccc1N1CCN(C(c2ccccc2)c2nnnn2CCc2ccccc2)CC1 (centres undefined),0%,-9%,7%,-10%
C=CSc1sc(Cl)c(N2CCOCC2)c1[N+](=O)[O-],-1%,nt,8%,?
Cc1cc(C)nc(Sc2nc(Cl)nc(N(c3ccccc3)c3ccccc3)n2)n1,?,0%,11%,35µM*
O=C(NCc1ccc(Cl)cc1Cl)c1cccc(N2CCCS2(=O)=O)c1,6%,0%,nt,0%
O=C(CCNNC(=O)c1ccncc1)NCc1ccccc1,-6%,40µM*,2%[18.4 µM],-25%
COc1ccccc1NC(=O)CN1CCN(CC(=O)Nc2ccc(Cl)c(C(F)(F)F)c2)CC1,-4%,-22%,46%,?
CCn1c(-c2cccnc2)nc2cc(NC(=O)COC)cc(C(=O)N3CCc4ccccc4C3)c21,nt,nt,nt,-17%
